# Source: PubChem BioAssay
# FBW7 activator = activators of human E3 ligase FBW7; Q969H0; AlphaScreen FBW7–phospho-cyclin E peptide binding, activator screen; normalized activity (activation), % at 26.1 µM; hit rate 0.13% among 650,000; in the data active = normalized activity above about 1.9%;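 also: purified mutant Fbw7 with reduced substrate affinity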
# GPR151 activ = activates the human receptor GPR151 | AID 1508602 | PathHunter beta-arrestin GPR151 cells, luminescence | activation, % at 11.2 µM | Q8TDV0 | hit rate 1% among 650,000; in the data active = activation above about 4.9%;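 also: 0% = median of compound wells and 100% = cells with positive control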
# MITF inh = blocks human microphthalmia-associated transcription factor. inhibition, % at 2.6 µM. hit rate 0.91% among 650,000. AlphaScreen MITF homodimerization, bead proximity signal. O75030; in the data active = inhibition above about 50%;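 also: 0% = vehicle wells with protein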
# Target sequence (O75030 whole entry, looked up): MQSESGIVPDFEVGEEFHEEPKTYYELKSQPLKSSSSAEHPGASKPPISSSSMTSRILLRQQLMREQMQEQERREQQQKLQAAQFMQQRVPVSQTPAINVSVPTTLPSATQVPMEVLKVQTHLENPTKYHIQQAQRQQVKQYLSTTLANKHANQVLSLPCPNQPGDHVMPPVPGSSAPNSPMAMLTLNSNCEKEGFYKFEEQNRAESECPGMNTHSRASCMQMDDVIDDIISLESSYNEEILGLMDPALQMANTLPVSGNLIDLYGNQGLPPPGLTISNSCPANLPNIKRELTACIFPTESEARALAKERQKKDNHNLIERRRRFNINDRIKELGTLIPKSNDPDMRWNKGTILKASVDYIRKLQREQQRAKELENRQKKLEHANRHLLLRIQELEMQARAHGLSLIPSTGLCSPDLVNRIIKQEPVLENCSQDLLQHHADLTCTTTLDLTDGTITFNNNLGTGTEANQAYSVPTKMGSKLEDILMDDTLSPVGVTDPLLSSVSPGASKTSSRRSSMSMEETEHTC
# TEAD-YAP block = TEAD-YAP interaction inhibition | HEK-TIYL cells, TEAD-Gal4/YAP UAS-luciferase luminescence | inhibition, % at 9.12 µM | AID 1259422 | hit rate 1.4% among 640,000; in the data active = inhibition above about 32%;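 also: 0% = median of test compound wells and 100% = reference inhibitor wells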
# GPR151 conf act = human GPR151 activation, confirmation screen; GPR151 PathHunter beta-arrestin cells, luminescence, 90 min; % of EA-reagent control over plate median; 6,700 tested, under 10 active; activation, % at 11.2 µM; shares compounds with GPR151 activ;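 active = mean percent activation across replicates above the confirmation screen cutoff of 4.91%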
# GPR119 counter = GPR119 activation, counter-screen for GPR151 activators | hit rate 0.3% among 6,700 | activation, % at 11.2 µM | shares compounds with GPR151 activ | GPR119 PathHunter beta-arrestin cells, luminescence, 90 min; 0 = compound-well median, 100 = enzyme-acceptor control | AID 1508611;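 active = mean percent activation in the counterscreen above 29.09%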;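 also: counterscreen on off-target GPR119 to flag nonselective hits from the GPR151 activator screen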
# An asterisk follows results filed as active; x = no result given. Hits are enriched below; roughly 3.4% of the tested compounds scored in any of these assays.
SMILES,FBW7 activator,GPR151 activ,MITF inh,TEAD-YAP block,GPR151 conf act,GPR119 counter
NC(=O)c1cn(-c2ccccc2)nc1-c1ccc(Cl)cc1,0.4,-1.0,16.3,0.6,x,x
CC1CCCC(NC(=O)c2ccc(CNS(=O)(=O)c3ccc(Cl)cc3)cc2)C1C (centres undefined),-0.1,-1.1,-1.1,4.7,x,x
CN(Cc1nccs1)C(=O)CN1Cc2ccccc2OC(c2ccccc2F)C1 (centres undefined),1.2,6.6*,2.7,2.1,1.4,12.0
CC(C(=O)c1ccc(Cl)cc1Cl)n1c[n+](N)cn1 (centres undefined),0.0,5.2*,-6.0,10.8,0.8,5.5
O=C1NCC(O)=C1C=Nc1ccccc1,-0.3,5.2*,-2.1,3.0,-1.9,-14.9
COc1ccc(S(=O)(=O)N(C)CC(=O)NCCc2ccc(OC)c(OC)c2)cc1C,0.9,-1.0,9.5,5.6,x,x
O=C(C1CC1)N1CCC[C@H]1Cn1nc(-c2cccs2)ccc1=O,0.5,-0.9,23.5,-1.1,x,x
CCOc1ccccc1CNc1sc2c(c1C(=O)Nc1ccc(OC)cc1OC)CCC2,-0.1,10.8*,14.8,1.0,1.6,10.7
CCc1ccc(Nc2ncnc3c2c(-c2ccccc2)cn3-c2ccc(F)cc2)cc1,-0.1,0.3,3.5,5.9,x,x
COc1cccc(NC(=O)c2cc3c(=O)n4ccccc4nc3n(CC(C)C)c2=N)c1,0.0,5.0*,-5.3,-7.5,-1.3,-6.5
Cc1ccc(OCCN2CCOCC2)c(Cl)c1,-0.1,1.7,-7.2,-4.2,x,x
Cc1cccc(C(=O)N2N=C3CCCCCC3C2(O)C(F)(F)F)c1 (centres undefined),0.3,-1.1,1.1,6.5,x,x
CC1CCN(S(=O)(=O)c2ccc(NC(=O)CSc3nc4ccccc4o3)cc2)CC1,0.1,16.0*,4.2,10.5,2.2,26.5
Oc1c(Cl)cc(Cl)c2cccnc12,-0.1,-1.2,-4.2,1.7,x,x
CN1C(=O)c2cccc(NC(=O)c3ccc4ccccc4c3)c2C1=O,0.0,7.6*,3.2,-0.1,1.1,3.6
OCCCNc1ncc(-c2ccc(Cl)cc2)cn1,0.1,5.8*,0.1,-4.5,-0.6,-1.3
CCOc1ccc(NC(=O)C2c3cccc[n+]3CC(=O)N2c2ccccc2O)cc1 (centres undefined),0.0,5.1*,8.6,-35.0,-1.2,0.1
Cc1cc(Nc2ccc(C(=O)N3CCOCC3)cc2)n2ncnc2n1,-0.1,-0.6,5.9,4.0,x,x
COc1ccccc1N1CCN(C(=O)COc2cccc(C)c2C)CC1,-0.2,0.3,17.5,4.1,x,x
CC1(C)Cc2c(ccc3ccccc23)/C(=C/C(=O)C(N)=O)N1,-0.1,1.9,-6.1,2.1,x,x
Cc1ccc(C2CC(=O)n3nc(N)nc3N2)cc1 (centres undefined),-0.1,5.9*,14.2,-1.4,-0.5,4.7
Nc1ncnc(NNC(=O)CNC(=O)COc2ccccc2)c1[N+](=O)[O-],-0.1,0.1,7.1,-3.0,x,x
Cc1cc(C(F)(F)F)nc2snc(Br)c12,0.0,5.2*,7.8,2.0,-1.0,-8.7
CN(C)C(=O)CN1C(=O)COc2ccccc21,0.0,0.7,-9.1,-5.0,x,x
COc1ccc2c(c1)[C@@H]1C=CC[C@@H]1[C@H](c1ccc(C(=O)O)cc1)N2,0.0,-1.2,23.8,-5.7,x,x
SMILES,FBW7 activator,GPR151 activ,MITF inh,TEAD-YAP block,GPR151 conf act,GPR119 counter
Cc1ccc(S(=O)(=O)c2nc(NCCN(C)C)sc2Cl)cc1,-0.3,5.2*,-0.1,2.3,0.7,3.4
CN1CCC(N(C(=O)CCC(=O)O)C2CC2)CC1,-0.2,8.8*,-3.2,4.0,-0.9,-7.6
O=C(O)c1cccc2[nH]c(C(F)(F)F)nc12,0.2,0.7,15.6,11.5,x,x
Oc1ccc(Br)cc1CN1CCC(N2CCCCC2)CC1,-0.6,-0.6,45.9,-0.6,x,x
O=C1CCCC2=C1C(c1ccc(N3CCOCC3)cc1)c1c([nH]c(=O)[nH]c1=O)N2 (centres undefined),-0.3,0.2,-5.2,-7.0,x,x
COCCNCCOc1ccc(C)cc1C,-0.1,8.1*,35.2,-4.5,1.7,17.4
COc1ccc(-c2noc(CN3CCN(c4ccccc4)CC3C)n2)c(OC)c1OC (centres undefined),0.1,4.9*,11.7,-4.7,1.0,6.0
